According to ChEMBL document CHEMBL4513216, “Probing the Open Global Health Chemical Diversity Library for Multistage-Active Starting Points for Next-Generation Antimalarials” (ACS Infect Dis, 2020):
In all, about 69,000 compounds went through this assay and about 8,600 (12%) showed an effect of 50% or more. The list comes from a sample in which strong results are over-represented; it also holds similar structures and randomly drawn compounds.

These molecules were tested on Plasmodium berghei (assay: Screen against P. berghei liver stage (PbLuc), transformed with Luciferase, at 10uM). Conditions: tested at 10 uM.
Format: functional, HepG2
Molecule `COC(=O)c1cc(CN2CCC(c3noc(C)n3)CC2)c(C)s1` has an INHIBITION of 7.24%. `CCc1ccccc1OCCCN(C)C(=O)C1CCCN1C(N)=O` (stereo not drawn) gave an INHIBITION of -40.4%. `Cc1cc(C)c(CNC(=O)N(C)Cc2ccc3c(c2)OCO3)c(=O)[nH]1` gave an INHIBITION of 51.1%. With `Cc1cnn(C2CCCN(C(=O)c3ccc(N(C)C)nn3)C2)c1` (stereo not drawn) the INHIBITION was 11.6%. For `O=C(c1cc(C2CC2)[nH]n1)N1CCN(Cc2ccncc2)CC1`, the INHIBITION was -0.113%. With `CCS(=O)(=O)NCC1Cn2nnc(-c3ccccc3)c2CO1` (stereo not drawn) the INHIBITION was 54.4%. Work on `O=C(NCc1nnc2n1CCC2)N1CCc2sccc2C1` yielded an INHIBITION of -8.11%. With `CCOCC(=O)Nc1cccc(Oc2ccccn2)c1` the INHIBITION was -13.4%. With `O=C1NCCN1CCNc1cc(-c2ccccc2)nc2ccnn12` the INHIBITION was -39.2%. Work on `O=C1CC(c2ccc(F)cc2)c2snc(C(=O)O)c2N1` (stereo not drawn) yielded an INHIBITION of 15.9%. In the case of `CCN(CC)CCNCc1cc(O)c2cc(C)ccc2n1`, the INHIBITION is reported as 16.3%. Molecule `CN1CCN(c2ccnc3c(F)cc(Br)cc23)CC1` has an INHIBITION of 62.8%. Molecule `Cc1nsc(NC(=O)N2CCCCC2CCCO)n1` (stereo not drawn) has an INHIBITION of 48%. `COc1c(C2CCCN2Cc2noc(C)n2)c(C)nn1C` (stereo not drawn) was tested, and the INHIBITION was -40.2%. Work on `O=C(Nc1ccc(I)cc1C(=O)NCCN1CCOCC1)c1ccco1` yielded an INHIBITION of 52.2%. In the case of `CC(NC(=O)NCCCN(C)S(C)(=O)=O)c1cccc(Cl)c1` (stereo not drawn), the INHIBITION is reported as -15.8%. Molecule `Cc1ccc(CN2CC[C@@H]3[C@@H](CO[C@H]3CN(C)C)C2)o1` has an INHIBITION of 61.1%. `Cc1c[nH]nc1C1CCN(C(=O)C2CCC2)CC1` showed an INHIBITION of -14.2%. `Cc1ncsc1CCN(C)C(=O)CN1CCOc2ccccc2C1` gave an INHIBITION of 40.5%. Work on `CCc1nc(C2CCCN(C(=O)C3=NN(C(C)C)C(=O)CC3)C2)no1` (stereo not drawn) yielded an INHIBITION of 28.7%. `Cc1noc(C)c1CNC(=O)N(C1CC1)C(C)c1ccco1` (stereo not drawn) gave an INHIBITION of 79.1%. `CC(NCc1nnc2n1CCCC2)C(=O)N1CCc2sccc2C1` (stereo not drawn) was tested, and the INHIBITION was -21.9%. `CCC(=O)N1CCC2(C=C(C(=O)N(C)C)c3ccccc32)CC1` showed an INHIBITION of 53%. Molecule `CSc1ccccc1C(=O)NCCC(O)c1ccco1` (stereo not drawn) has an INHIBITION of 45.7%. `CS(=O)(=O)c1cncnc1C1CCCNC1` (stereo not drawn) was tested, and the INHIBITION was 20.4%. In the case of `Cc1cc2c(cc1C)OC1(C=C2)CCN(CC(=O)N2CCOCC2)CC1`, the INHIBITION is reported as 19.5%. `CC(=O)N1CCC2(CC1)CN(C(=O)c1cccnc1)c1ccc(F)cc12` showed an INHIBITION of 34.9%. `CC(C)Nc1cc(-c2c[nH]nc2C2CCN(C(=O)C3CC3)C2)ccn1` (stereo not drawn) gave an INHIBITION of 87.85%. `CCC1=N[C@@]2(CC[C@@H]3CN(C(=O)NCc4cccc(F)c4)C[C@@H]32)C(=O)N1` was tested, and the INHIBITION was 39.2%. Molecule `COc1ccc(-c2nccnc2C2CCN(C(C)=O)CC2)cc1` has an INHIBITION of 40.9%. `CN(Cc1ccc(F)cc1)C(=O)NCC1(N2CCOCC2)CCSC1` (stereo not drawn) gave an INHIBITION of 36.8%. Work on `CC(C)CCCC1CN(C(=O)c2cnc[nH]2)CCO1` (stereo not drawn) yielded an INHIBITION of -10.5%. `CCn1cc(N)c(-c2nnc3n2CCC3)n1` showed an INHIBITION of 24.8%. In the case of `COCCNc1nc2c(c(N3CCn4nc(C)cc4C3)n1)CCNCC2`, the INHIBITION is reported as 27.6%. In the case of `CCS(=O)(=O)N1C[C@H]2CCC[C@@]2(COc2ccccn2)C1`, the INHIBITION is reported as -23.7%. `COCC(C)N(C)C(=O)NC1CCN(S(C)(=O)=O)CC1` (stereo not drawn) showed an INHIBITION of 36.2%. For `CNC(=O)c1ccc(C(=O)N2CCCCC2Cn2cc(C)cn2)cn1` (stereo not drawn), the INHIBITION was 24.6%. Molecule `CCOc1cccc2c1OCC(C(=O)NS(=O)(=O)c1c(C)noc1C)=C2` has an INHIBITION of -6.44%. Work on `CC(C)N(C)Cc1cn2c(n1)CN(C(=O)Cc1ccccc1)CC2` yielded an INHIBITION of 72.3%. In the case of `Cc1cc(N2CCN(Cc3cn(C)nc3C)CC2)cc(C2CCCN2)n1` (stereo not drawn), the INHIBITION is reported as -10%. Work on `CN1CCN(c2ncnc3c2CCN(S(=O)(=O)C2CC2)CC3)CC1` yielded an INHIBITION of 29.4%. `CC(C)c1noc(CN(CCC2CCCCC2)CC(N)=O)n1` showed an INHIBITION of 34%. `COc1ccc(CN(Cc2ccccn2)Cc2cncn2C)cc1` was tested, and the INHIBITION was 23.9%. `O=S(=O)(CC1CCOCC1)NCc1ccnc(O)c1` showed an INHIBITION of 2.82%. `O=C(Nc1ccc(OC(F)F)cc1)N1CCC(c2nnc[nH]2)CC1` gave an INHIBITION of 63.3%. `CCN1C(=O)CCCC12CCCN(C(=O)c1cnccn1)C2` (stereo not drawn) showed an INHIBITION of 27.4%. With `Cc1cc(S(C)(=O)=O)c(C)c(S(=O)(=O)NCC2CCCO2)c1` (stereo not drawn) the INHIBITION was 48.4%. In the case of `Cc1csc(Nc2nccnc2C2CCCN2CC(N)=O)n1` (stereo not drawn), the INHIBITION is reported as -13.7%. Work on `Cc1nn(C)c2nc(N(Cc3ccncc3)CC3CCCO3)sc12` (stereo not drawn) yielded an INHIBITION of -24%. In the case of `CC(=O)NCC1CCC2(CCN(c3nccc(C4CCCC4)n3)CC2)O1` (stereo not drawn), the INHIBITION is reported as 42.1%. In the case of `O=C(c1ccccn1)N1Cc2nccn2CC(CN2CCOCC2)C1` (stereo not drawn), the INHIBITION is reported as 38.7%. `COc1ccc(CN2CC[C@H]3[C@H](CO[C@H]3CNC(=O)N(C)C)C2)cc1` gave an INHIBITION of 4.61%. With `CCOCCN1CCN(CCOC)CC1C` (stereo not drawn) the INHIBITION was 11.4%.
